Laboratory results published in PubChem BioAssay AID602346 (Broad Institute, 2012).
About 1,200 (0.35%) of roughly 340,000 compounds were called active. The sample holds actives, similar compounds and a random draw of the others, so the mix is not that of the screen. Unmarked numbers belong to inactive results. No stated cut-off is given here; in the data, active means inhibition above about 50% (passing the limit was not always enough); inconclusive means no clear call, values can overlap the other calls; inactive means below about 31%.

Experiment: HIV Vif self-association inhibitors, primary screen, imaging, HEK293T, single point (AID 602346)
Settings: HEK293T cells, Vif self-association by quenched fluorescence, 24 h, at 7.49 µM, stronger effect = higher value

Row | SMILES | inhibition
1 | COc1cccc(CNC(=O)c2nnn(CC(=O)Nc3cc(C)ccc3C)c2N)c1 | 9.65%
2 | O=C(c1ccco1)N1CCN(C(=O)C2c3ccccc3Oc3ccccc32)CC1 | 2.39%
3 | O=C(COC(=O)c1ccc(O)cc1)Nc1nccs1 | 2.05%
4 | C[C@@H]1CN([C@H](C)CO)S(=O)(=O)c2ccc(C#C[C@@H](C)O)cc2O[C@@H]1CN(C)Cc1ccc(-c2ccccc2)cc1 | -0.002%
5 | COc1ccc(-c2nc3cnccn3c2NC2CCCCC2)cc1-c1cccc(Cl)c1 | 51.8% (active)
6 | CC(=O)Oc1ccc(Cn2c(C)c(C(=O)NCc3ccc(C#N)cc3)sc2=O)cc1 | 1.95%
7 | Cc1ccc(C(=O)N/C(=C\c2ccc(F)cc2)C(=O)NCCN2CCOCC2)cc1 | 4.18%
8 | NC(c1csc(NC(=O)Nc2cccc(C(F)(F)F)c2)n1)C1CCCCC1 (stereo not drawn) | -1.56%
9 | Cc1ccc(Cn2c(C)c(C(=O)NCc3ccccc3C(F)(F)F)sc2=O)cc1 | 4.56%
10 | COc1ccc(/C=C(\C#N)c2c[nH]c3ccccc23)cc1 | 52.1% (active)
11 | O=C(COc1ccccc1Cl)Nc1ccc(C(=O)c2ccc(C(=O)O)cc2)cc1 | 21.3%
12 | O=C(OC12CC3CC(CC(C3)C1)C2)c1ccc(NCc2cc(O)ccc2O)cc1 | 8.83%
13 | Cn1c(N)cc(-c2ccc(F)cc2)c(C#N)c1=O | -9.36%
14 | NS(=O)(=O)c1cccc(NC(=O)COC(=O)/C=C/c2ccco2)c1 | 40.9%
15 | CCc1nn(-c2cc(Oc3cccc4ccccc34)nc(-c3ccccc3)n2)c(N)c1C#N | 53.3% (active)
16 | Cc1ccc(C)c(N2CCN(S(=O)(=O)c3c(C)[nH]c(C)c3C(=O)N3CCCC3)CC2)c1 | 1.25%
17 | Cc1cc(=O)oc2c3c(cc(OCC(=O)NCC(O)c4ccccc4)c12)OC(C)(C)CC3 (stereo not drawn) | -17%
18 | CN(Cc1ccccc1)C(=O)CCC1CCN(C(=O)c2ccco2)CC1 | 132% (active)
19 | O=C(CSCc1ccc(Br)cc1)Nc1ccc(S(=O)(=O)N2CCCCCC2)cc1 | -7.79%
20 | COc1ccc(NC(=O)C2=C(C)NC(=O)NC2c2ccccc2[N+](=O)[O-])cc1 (stereo not drawn) | -2.26%
21 | Cc1ccccc1Cn1c(C)c(C(=O)NCc2cccc(C(F)(F)F)c2)sc1=O | -7.14%
22 | Cc1ccc(CCC(=O)Nc2ncc(Cc3cc(Cl)ccc3Cl)s2)o1 | 144% (active)
23 | CCc1nc2c(OCCC3CCCCC3)cccn2c1N(C)C(=O)c1ccco1 | 3.23%
24 | Cc1cc(C)c2c(-c3ccc(F)cc3)c(C#N)c(=O)n(C)c2n1 | 54.6% (active)
25 | Cc1cc2nc(-c3ccc(Cl)cc3)c(Cc3cccc(F)c3)n2c(C)c1Br | 16.2%
26 | O=C(COC(=O)c1ccccc1)Nc1cccc(S(=O)(=O)N2CCOCC2)c1 | 6.23%
27 | CC(C)(C)Oc1ncc(Br)c(OC(C)(C)C)n1 | 61.1% (active)

Row | SMILES | inhibition
28 | CN(Cc1ccc(C(F)(F)F)cc1)C(=O)[C@H]1O[C@@H](n2cnc3c(N)ncnc32)[C@H](O)[C@@H]1O | -5.61%
29 | Cc1ccccc1OS(=O)(=O)c1cccc([N+](=O)[O-])c1 | -0.237%
30 | COc1ccc(Cc2nnc(SCC(=O)Nc3ccc(C)c(C)c3)o2)cc1OC | 3.15%
31 | COc1ccc(CC(N)c2csc(NC(=O)NC(c3ccccc3)c3ccccc3)n2)cc1 (stereo not drawn) | 2.09%
32 | CCN1C(=O)c2cccc3c(S(=O)(=O)Nc4ccccc4O)ccc1c23 | 112% (active)
33 | CCOC1=C2[C@H]([C@H]3C(=O)N(c4ccccc4)C(=O)[C@H]3C1)[C@@H](c1ccccc1)N(S(=O)(=O)c1ccc(C)cc1)[C@H]2c1ccccc1 | 6.5%
34 | COc1ccc(C(C)(O)c2nc(-c3cc(F)cc(F)c3)cs2)cc1 (stereo not drawn) | -4.33%
35 | CN(C)C(=O)CCc1ccc2c3c([nH]c2c1)[C@]1(C)[C@@H](C(=O)N2CCCCC2)C[C@H](CC(=O)NCCC2=CCCCC2)C(=O)N1CC3 | 71.8% (active)
36 | Cc1ccc(C(=O)Nc2nc3ccc(Cl)cc3s2)o1 | -31.1%
37 | COc1ccc(/C(C)=N/NC(=O)c2ccc3nc[nH]c3c2)cc1 | 1.81%
38 | COc1ccc(-c2cc(NC=O)c3ncc(-c4cc(OC)c(OC)c(OC)c4)n3c2)c(OC)c1 | 21.8%
39 | COc1ccccc1N1CCN(Cc2ccc(OC)c3ccccc23)CC1 | 112% (active)
40 | CCC(=O)Nc1ccc(S(=O)(=O)Nc2c(NC)c3ccccc3oc2=O)cc1 | -6.99%
41 | Cc1cccc(CNC(=O)c2sc(=O)n(Cc3ccccc3C)c2C)c1 | -3.32%
42 | COc1ccc(OC)c(C(=O)NC2CCCc3c2cnn3-c2cc(C)cc(C)c2)c1 (stereo not drawn) | -9.82%
43 | CCc1nc2c(OCc3ccc(Cl)cc3Cl)cccn2c1N(C)C(=O)C(C)C | -10.6%
44 | O=C(Nc1ccc2oc(-c3ccccc3F)nc2c1)c1ccco1 | 4.71%
45 | CN(C)c1cccc(NC(=O)c2ccc(-c3ccc(F)c(F)c3)c3ccoc23)c1 | 3.47%
46 | O=C(COc1ccccc1Cl)Nc1ccccc1C(=O)NC1CC1 | -13.2%
47 | COc1ccc(N/C=C(\C2OC(=O)c3ccccc32)[N+](=O)[O-])cc1 (stereo not drawn) | 50.1% (active)
48 | C#CCN(C[C@@H]1[C@@H](OC(=O)NC2CC2)[C@@H](OC(=O)NC2CC2)Cn2c(=O)ccc(=O)n21)S(=O)(=O)c1ccc(C)cc1 | -0.284%
49 | C#Cc1cc(N2CCN(C(=O)c3ccoc3)CC2)n2nc(-c3cccc(Cl)c3)cc2n1 | -5.39%
50 | CCOCCC(=O)Nc1ccc2c(c1)c(=O)n(C)n2-c1ccc2ccccc2c1 | 34.9%
51 | COc1ccc(-c2nc3cc(C)ccn3c2NC2CCCCC2)cc1SC1CCCCC1 | -0.392%
52 | CN(C(=O)CN1CCN(c2cc(-c3ccc(OCc4ccccc4)cc3)ncn2)CC1)c1ccccc1 | -17.3%
53 | CCCNC(=O)C1(C)CCN(Cc2ccc(Cl)c(Cl)c2)C1 (stereo not drawn) | 3.78%
